Reference: ChEMBL document CHEMBL1961873, “Compounds: GSK PKIS; Assays: Nanosyn kinase panel” (2012)

Columns and labels:
[1] = biological target: T1, Tyrosine-protein kinase ITK/TSK (Homo sapiens) (UniProt Q08881); details: at 1 µM;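 further: values are mean percent inhibition of ITK from the GSK PKIS screen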
T1 sequence (whole entry): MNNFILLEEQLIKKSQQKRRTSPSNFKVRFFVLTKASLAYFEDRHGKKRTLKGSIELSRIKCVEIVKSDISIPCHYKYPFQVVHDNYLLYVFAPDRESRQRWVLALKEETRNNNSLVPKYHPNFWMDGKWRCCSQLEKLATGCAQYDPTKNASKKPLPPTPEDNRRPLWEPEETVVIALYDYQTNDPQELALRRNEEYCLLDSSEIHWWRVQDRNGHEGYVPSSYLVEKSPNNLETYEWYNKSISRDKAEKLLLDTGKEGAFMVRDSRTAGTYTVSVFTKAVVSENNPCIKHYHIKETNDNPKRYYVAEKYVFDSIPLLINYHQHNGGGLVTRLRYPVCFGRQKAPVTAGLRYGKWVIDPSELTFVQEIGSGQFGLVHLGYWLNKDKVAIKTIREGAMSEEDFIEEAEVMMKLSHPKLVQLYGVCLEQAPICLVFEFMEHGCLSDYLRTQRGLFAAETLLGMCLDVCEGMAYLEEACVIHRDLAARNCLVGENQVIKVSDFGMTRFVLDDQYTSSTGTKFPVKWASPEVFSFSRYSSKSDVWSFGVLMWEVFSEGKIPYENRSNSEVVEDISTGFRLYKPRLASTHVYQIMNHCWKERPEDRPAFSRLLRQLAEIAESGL

[2] = biological target: Tyrosine-protein kinase JAK1 (Homo sapiens) (UniProt P23458); details: at 0.1 µM
[3] = biological target: Tyrosine-protein kinase JAK1 (Homo sapiens) (UniProt P23458); details: at 1 µM
[4] = biological target: Tyrosine-protein kinase JAK2 (Homo sapiens) (UniProt O60674); details: at 0.1 µM
[5] = biological target: Tyrosine-protein kinase JAK2 (Homo sapiens) (UniProt O60674); details: at 1 µM
[6] = biological target: T2, Tyrosine-protein kinase JAK3 (Homo sapiens) (UniProt P52333); details: at 0.1 µM
T2 sequence (whole entry): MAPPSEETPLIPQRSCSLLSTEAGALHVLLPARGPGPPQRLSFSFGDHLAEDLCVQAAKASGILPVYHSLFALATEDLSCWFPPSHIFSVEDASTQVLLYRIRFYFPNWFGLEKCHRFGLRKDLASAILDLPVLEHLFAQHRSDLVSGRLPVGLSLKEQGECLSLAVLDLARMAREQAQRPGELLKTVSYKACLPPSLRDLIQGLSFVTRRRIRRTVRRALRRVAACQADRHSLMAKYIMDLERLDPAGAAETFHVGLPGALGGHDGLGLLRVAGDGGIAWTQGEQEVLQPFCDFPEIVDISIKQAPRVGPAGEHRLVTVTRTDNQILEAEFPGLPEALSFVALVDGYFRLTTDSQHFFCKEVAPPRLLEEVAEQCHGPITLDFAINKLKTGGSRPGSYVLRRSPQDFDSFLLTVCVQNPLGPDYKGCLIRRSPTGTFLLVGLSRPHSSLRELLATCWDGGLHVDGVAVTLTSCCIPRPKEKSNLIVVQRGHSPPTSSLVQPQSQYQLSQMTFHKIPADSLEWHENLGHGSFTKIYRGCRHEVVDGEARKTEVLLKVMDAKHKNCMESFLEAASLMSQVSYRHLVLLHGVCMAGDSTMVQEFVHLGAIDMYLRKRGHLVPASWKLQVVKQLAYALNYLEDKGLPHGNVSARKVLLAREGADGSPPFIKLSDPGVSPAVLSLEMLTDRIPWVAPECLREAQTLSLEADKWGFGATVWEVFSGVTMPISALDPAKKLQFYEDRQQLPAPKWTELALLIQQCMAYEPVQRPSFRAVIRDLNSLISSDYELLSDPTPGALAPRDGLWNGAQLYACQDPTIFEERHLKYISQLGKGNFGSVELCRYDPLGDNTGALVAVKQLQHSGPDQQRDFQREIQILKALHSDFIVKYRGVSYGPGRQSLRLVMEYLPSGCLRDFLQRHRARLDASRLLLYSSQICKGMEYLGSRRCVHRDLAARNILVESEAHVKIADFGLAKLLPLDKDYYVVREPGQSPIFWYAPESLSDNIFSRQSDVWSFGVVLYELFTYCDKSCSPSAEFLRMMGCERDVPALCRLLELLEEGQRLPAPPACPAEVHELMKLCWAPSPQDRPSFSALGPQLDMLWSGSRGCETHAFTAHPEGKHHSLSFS

[7] = biological target: T2, Tyrosine-protein kinase JAK3 (Homo sapiens); details: at 1 µM
[8] = biological target: Vascular endothelial growth factor receptor 2 (Homo sapiens) (UniProt P35968); details: at 0.1 µM
[9] = biological target: Vascular endothelial growth factor receptor 2 (Homo sapiens) (UniProt P35968); details: at 1 µM
[10] = biological target: Mast/stem cell growth factor receptor Kit (Homo sapiens) (UniProt P10721); details: at 0.1 µM
[11] = biological target: Mast/stem cell growth factor receptor Kit (Homo sapiens) (UniProt P10721); details: at 1 µM
[12] = system: Mast/stem cell growth factor receptor Kit (Homo sapiens), P10721 [D816V]; details: at 0.1 µM
[13] = system: Mast/stem cell growth factor receptor Kit (Homo sapiens), P10721 [D816V]; details: at 1 µM
[14] = system: Mast/stem cell growth factor receptor Kit (Homo sapiens), P10721 [T670I]; details: at 0.1 µM
[15] = system: Mast/stem cell growth factor receptor Kit (Homo sapiens), P10721 [T670I]; details: at 1 µM
[16] = system: Mast/stem cell growth factor receptor Kit (Homo sapiens), P10721 [V560G]; details: at 0.1 µM
[17] = system: Mast/stem cell growth factor receptor Kit (Homo sapiens), P10721 [V560G]; details: at 1 µM
[18] = biological target: Tyrosine-protein kinase Lck (Homo sapiens) (UniProt P06239); details: at 0.1 µM
[19] = biological target: Tyrosine-protein kinase Lck (Homo sapiens) (UniProt P06239); details: at 1 µM
[20] = biological target: Leukocyte tyrosine kinase receptor (Homo sapiens) (UniProt P29376); details: at 0.1 µM

Mast/stem cell growth factor receptor Kit (Homo sapiens), P10721 [V560G], sequence (P10721 whole entry V560G): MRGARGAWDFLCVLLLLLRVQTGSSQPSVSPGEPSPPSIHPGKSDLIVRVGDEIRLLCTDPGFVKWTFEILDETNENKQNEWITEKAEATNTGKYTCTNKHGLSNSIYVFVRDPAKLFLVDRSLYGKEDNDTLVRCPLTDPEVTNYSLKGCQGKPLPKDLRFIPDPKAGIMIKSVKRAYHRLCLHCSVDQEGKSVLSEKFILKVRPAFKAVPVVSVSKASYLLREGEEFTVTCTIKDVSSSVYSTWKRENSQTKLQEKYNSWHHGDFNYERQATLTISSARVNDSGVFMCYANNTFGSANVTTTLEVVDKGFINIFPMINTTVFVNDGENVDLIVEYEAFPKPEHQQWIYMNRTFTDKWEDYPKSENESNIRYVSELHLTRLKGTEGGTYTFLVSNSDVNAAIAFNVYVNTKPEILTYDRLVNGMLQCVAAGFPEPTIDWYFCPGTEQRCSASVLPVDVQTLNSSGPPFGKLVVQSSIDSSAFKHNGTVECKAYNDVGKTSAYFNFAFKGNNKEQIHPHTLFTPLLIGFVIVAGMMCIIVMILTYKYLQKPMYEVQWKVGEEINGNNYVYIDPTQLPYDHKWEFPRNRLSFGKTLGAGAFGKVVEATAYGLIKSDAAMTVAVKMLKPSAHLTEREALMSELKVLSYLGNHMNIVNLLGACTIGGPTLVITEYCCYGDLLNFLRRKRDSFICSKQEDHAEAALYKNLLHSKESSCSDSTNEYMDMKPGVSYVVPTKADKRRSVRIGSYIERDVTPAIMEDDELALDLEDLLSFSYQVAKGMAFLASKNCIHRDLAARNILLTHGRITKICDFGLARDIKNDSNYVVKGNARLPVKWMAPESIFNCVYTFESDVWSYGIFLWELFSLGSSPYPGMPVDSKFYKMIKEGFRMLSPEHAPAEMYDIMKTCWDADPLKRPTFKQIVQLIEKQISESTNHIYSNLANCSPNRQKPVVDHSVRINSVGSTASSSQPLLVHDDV
Mast/stem cell growth factor receptor Kit (Homo sapiens), sequence (P10721 whole entry): as the sequence (P10721 whole entry V560G) above, with G560V counted along it
Mast/stem cell growth factor receptor Kit (Homo sapiens), P10721 [T670I], sequence (P10721 whole entry T670I): as the sequence (P10721 whole entry V560G) above, with G560V, T670I counted along it
Tyrosine-protein kinase JAK2 (Homo sapiens), sequence (O60674 whole entry): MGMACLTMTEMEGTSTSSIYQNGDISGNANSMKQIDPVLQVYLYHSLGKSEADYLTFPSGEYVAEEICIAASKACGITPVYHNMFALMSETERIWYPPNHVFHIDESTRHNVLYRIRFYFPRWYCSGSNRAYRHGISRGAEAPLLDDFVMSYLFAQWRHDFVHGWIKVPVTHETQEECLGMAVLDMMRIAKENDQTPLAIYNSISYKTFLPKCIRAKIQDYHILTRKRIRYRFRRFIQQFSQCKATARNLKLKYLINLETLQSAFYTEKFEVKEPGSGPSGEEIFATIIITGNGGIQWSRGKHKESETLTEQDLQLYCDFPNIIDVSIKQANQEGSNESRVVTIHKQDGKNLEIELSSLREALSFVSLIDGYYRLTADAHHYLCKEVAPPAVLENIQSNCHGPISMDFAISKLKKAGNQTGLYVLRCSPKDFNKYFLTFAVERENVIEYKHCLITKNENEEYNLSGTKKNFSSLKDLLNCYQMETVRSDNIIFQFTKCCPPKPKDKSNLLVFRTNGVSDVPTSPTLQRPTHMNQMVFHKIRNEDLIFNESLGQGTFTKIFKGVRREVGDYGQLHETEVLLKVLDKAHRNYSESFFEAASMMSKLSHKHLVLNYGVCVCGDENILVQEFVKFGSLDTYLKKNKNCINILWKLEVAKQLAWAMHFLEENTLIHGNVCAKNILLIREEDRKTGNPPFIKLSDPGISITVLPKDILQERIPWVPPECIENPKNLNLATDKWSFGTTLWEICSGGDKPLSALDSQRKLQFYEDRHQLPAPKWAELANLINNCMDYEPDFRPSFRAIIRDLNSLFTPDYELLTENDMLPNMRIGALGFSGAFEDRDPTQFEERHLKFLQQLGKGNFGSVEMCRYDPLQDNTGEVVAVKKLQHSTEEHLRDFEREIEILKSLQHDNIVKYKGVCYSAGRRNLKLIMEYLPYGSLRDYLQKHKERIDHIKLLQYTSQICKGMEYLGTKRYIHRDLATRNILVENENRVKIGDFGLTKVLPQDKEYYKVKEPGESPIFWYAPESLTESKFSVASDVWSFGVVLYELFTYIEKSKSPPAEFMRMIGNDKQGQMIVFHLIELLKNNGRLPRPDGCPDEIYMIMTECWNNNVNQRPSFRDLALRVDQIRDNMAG
Tyrosine-protein kinase JAK1 (Homo sapiens), sequence (P23458 whole entry): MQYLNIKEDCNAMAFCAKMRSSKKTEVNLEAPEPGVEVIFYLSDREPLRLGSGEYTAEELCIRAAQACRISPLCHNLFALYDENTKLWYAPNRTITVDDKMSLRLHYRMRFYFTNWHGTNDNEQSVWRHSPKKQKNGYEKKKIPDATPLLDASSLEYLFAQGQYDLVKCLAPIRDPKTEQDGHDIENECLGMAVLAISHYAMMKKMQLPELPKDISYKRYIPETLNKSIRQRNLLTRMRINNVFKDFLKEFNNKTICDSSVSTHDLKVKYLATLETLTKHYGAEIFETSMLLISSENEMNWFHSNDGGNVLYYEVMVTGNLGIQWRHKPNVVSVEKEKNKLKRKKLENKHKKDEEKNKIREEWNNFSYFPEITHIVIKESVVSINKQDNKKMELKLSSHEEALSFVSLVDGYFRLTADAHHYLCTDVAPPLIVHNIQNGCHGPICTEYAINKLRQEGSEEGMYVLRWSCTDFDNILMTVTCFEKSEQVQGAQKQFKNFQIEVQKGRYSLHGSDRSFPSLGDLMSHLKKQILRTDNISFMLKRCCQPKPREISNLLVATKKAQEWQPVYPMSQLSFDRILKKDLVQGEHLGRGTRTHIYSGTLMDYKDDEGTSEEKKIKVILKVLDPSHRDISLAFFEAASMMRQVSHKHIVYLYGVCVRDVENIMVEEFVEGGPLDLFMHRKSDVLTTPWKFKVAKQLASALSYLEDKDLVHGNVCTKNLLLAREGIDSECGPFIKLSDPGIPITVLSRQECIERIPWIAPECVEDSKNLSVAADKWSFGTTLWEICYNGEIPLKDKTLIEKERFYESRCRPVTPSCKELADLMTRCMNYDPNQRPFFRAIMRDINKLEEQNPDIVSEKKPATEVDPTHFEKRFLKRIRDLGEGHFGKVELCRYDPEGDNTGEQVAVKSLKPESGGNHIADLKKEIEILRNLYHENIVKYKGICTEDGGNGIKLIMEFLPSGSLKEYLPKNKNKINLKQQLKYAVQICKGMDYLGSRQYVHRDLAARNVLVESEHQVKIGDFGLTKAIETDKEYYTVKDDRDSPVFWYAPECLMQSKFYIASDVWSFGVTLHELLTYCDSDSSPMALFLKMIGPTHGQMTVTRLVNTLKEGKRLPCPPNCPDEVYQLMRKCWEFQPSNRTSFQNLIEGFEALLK
Vascular endothelial growth factor receptor 2 (Homo sapiens), sequence (P35968 whole entry): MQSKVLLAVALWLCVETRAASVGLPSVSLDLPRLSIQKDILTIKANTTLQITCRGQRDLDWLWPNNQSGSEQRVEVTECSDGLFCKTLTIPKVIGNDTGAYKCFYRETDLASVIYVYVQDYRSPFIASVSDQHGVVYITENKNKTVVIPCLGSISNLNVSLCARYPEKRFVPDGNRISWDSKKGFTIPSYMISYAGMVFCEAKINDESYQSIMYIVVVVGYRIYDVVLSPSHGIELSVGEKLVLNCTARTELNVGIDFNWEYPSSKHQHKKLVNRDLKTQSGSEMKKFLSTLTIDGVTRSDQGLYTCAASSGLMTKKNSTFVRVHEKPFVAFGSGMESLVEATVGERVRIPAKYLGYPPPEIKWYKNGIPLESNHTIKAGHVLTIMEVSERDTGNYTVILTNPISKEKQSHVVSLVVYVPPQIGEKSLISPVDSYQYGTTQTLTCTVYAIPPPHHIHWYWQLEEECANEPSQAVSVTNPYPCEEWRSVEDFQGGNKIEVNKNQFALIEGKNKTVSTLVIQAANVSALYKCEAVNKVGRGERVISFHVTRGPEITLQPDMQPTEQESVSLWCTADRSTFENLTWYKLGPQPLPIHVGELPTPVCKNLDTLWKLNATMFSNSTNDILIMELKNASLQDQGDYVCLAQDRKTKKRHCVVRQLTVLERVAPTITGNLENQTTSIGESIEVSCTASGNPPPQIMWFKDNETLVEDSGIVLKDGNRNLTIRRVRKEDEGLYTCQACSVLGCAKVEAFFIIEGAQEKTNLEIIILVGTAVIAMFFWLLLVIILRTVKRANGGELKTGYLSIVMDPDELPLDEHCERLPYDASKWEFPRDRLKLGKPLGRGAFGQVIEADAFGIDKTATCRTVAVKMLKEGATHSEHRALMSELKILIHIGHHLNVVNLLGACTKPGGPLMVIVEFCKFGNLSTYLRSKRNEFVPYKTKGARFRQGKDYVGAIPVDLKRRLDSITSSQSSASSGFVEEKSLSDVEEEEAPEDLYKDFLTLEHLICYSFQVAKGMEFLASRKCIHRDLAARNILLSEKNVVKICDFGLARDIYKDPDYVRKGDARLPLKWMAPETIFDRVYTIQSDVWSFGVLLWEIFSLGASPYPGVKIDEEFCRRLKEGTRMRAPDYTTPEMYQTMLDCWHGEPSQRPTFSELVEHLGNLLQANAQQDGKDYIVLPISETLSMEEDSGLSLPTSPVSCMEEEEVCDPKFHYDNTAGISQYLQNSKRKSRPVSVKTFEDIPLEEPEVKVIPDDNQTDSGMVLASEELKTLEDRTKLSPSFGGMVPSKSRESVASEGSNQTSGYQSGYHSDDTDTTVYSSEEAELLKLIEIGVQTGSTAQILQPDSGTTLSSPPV
Mast/stem cell growth factor receptor Kit (Homo sapiens), P10721 [D816V], sequence (P10721 whole entry D816V): as the sequence (P10721 whole entry V560G) above, with G560V, D816V counted along it

Structure (SMILES)	inhibition [1]	inhibition [2]	inhibition [3]	inhibition [4]	inhibition [5]	inhibition [6]	inhibition [7]	inhibition [8]	inhibition [9]	inhibition [10]	inhibition [11]	inhibition [12]	inhibition [13]	inhibition [14]	inhibition [15]	inhibition [16]	inhibition [17]	inhibition [18]	inhibition [19]	inhibition [20]
Nc1ccc(C#Cc2cncnc2Nc2ccc(OCc3cccc(F)c3)c(Cl)c2)cc1	1.02%	0.18%	0.58%	0.74%	0.43%	-2.62%	-0.39%	1.13%	5.84%	5.48%	5.56%	2.12%	3.81%	1.88%	3.05%	-3.03%	-1.6%	2.57%	4.92%	3.5%
COc1cc2ncn(-c3cc(OCc4ccccc4S(C)(=O)=O)c(C#N)s3)c2cc1OC	11.5%	3.78%	5.39%	2.72%	29.4%	5.19%	55%	25.6%	67.3%	5.42%	7.97%	2.49%	5.22%	3.82%	2.96%		0.98%	23.3%	69.2%	4%
CC(C)c1ccc(Nc2nccc(-c3cnn4ncccc34)n2)cc1	1.41%	2.68%	8.98%	2.04%	8.72%	0.01%	6.19%	5.7%	14.6%	68.6%	95.5%	2.6%	4.42%	19.5%	81.3%	17.7%	64%	1.2%	3.47%	2.91%
ON=C1CCc2cc(-c3nc(C4CCNCC4)[nH]c3-c3ccncc3)ccc21	0.87%	-0.79%	0.05%	-0.01%	0.28%	-1.58%	3.17%	1.06%	4.49%	-3%	-4.25%	2.66%	5.8%	-0.79%	-1.23%	-2.31%	-1.75%	0.93%	6.86%	1.01%
c1ccc(Cc2nc3ccc(Nc4ncnc5ccccc45)cc3[nH]2)cc1	1.07%	1.47%	5.36%	1.11%	1.7%	-1.75%	2.4%	2.38%	5.81%	6.44%	11.5%	2.6%	7.57%	5.98%	3.71%	2.34%	5.96%	2.08%	9.45%	2.98%
Cc1cc(-c2ccccn2)cc(C)c1/C=C/c1cncc(-c2nn[nH]n2)c1	0.66%	4.47%	3.3%	2.08%	2.43%	0.16%	0.72%	3.45%	14.2%	4.89%	6.45%	0.82%	-1.39%	5.04%	0.22%	-3.07%	-1.86%	4.47%	12.1%	4.42%
